Assay results published in PubChem BioAssay AID1159580 (chemical genetic matrix, 2015).
Several values for one entry are separate records, joined by “and”; a condition that tells them apart may be missing. Equal values may be shown once. Among all 5,500 compounds or so, about 2,000 (36%) were called active. Inconclusive results (about 18%) are left out. Some of the results follow. A number with no mark means an inactive call. Rule as the data show it: active = normalized growth mostly below about 0.91 (no sharp cut-off); inconclusive = no clear call, values can overlap the other calls; inactive = mostly above about 0.92.

Test: chemical genetic growth profiling, strain panel (AID 1159580);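 also: tested at 20 µM; growth read once vehicle control cultures reached saturation at 30 °C; 1 = growth at the plate median or of vehicle wells; lower values mean less growth of the strain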
Conditions: S. cerevisiae deletion strains, growth OD

Compound: C[C@H]1COc2c(N3CCN(C)CC3)c(F)cc3c(=O)c(C(=O)O)cn1c23
- normalized growth (locus YAL013W, strain DEP1, hits give low values): 1
- normalized growth (locus YAL021C, strain ccr4, hits give low values): 1.02
- normalized growth (locus YAL026C, strain drs2, hits give low values): 1.03
- normalized growth (locus YAL030W, strain snc1, hits give low values): 1.02
- normalized growth (locus YBR009C, strain hhf1, hits give low values): 1.01
- normalized growth (locus YBR021W, strain FUR4, hits give low values): 0.995
- normalized growth (locus YBR023C, strain chs3, hits give low values): 1.02
- normalized growth (locus YBR171W, strain sec66, hits give low values): 1.04
- normalized growth (locus YBR229C, strain ROT2, hits give low values): 1
- normalized growth (locus YBR231C, strain swc5, hits give low values): 1.02
- normalized growth (locus YBR279W, strain paf1, hits give low values): 1.02
- normalized growth (locus YCL011C, strain gbp2, hits give low values): 0.259 (active)
- normalized growth (locus YCL016C, strain dcc1, hits give low values): 1.02
- normalized growth (locus YCL029C, strain bik1, hits give low values): 1.02
- normalized growth (locus YCL061C, strain MRC1, hits give low values): 1.04
- normalized growth (locus YCL069W, strain vba3, hits give low values): 1.02
- normalized growth (locus YCR088W, strain abp1, hits give low values): 1.02
- normalized growth (locus YDL005C, strain med2, hits give low values): 1.04
- normalized growth (locus YDL035C, strain GPR1, hits give low values): 1.02
- normalized growth (locus YDL040C, strain nat1, hits give low values): 1.02
- normalized growth (locus YDL074C, strain BRE1, hits give low values): 1.01
- normalized growth (locus YDL101C, strain DUN1, hits give low values): 0.999
- normalized growth (locus YDL134C, strain PPH21, hits give low values): 1.01
- normalized growth (locus YDL185W, strain tfp1, hits give low values): 1.02
- normalized growth (locus YDL192W, strain arf1, hits give low values): 1.02
- normalized growth (locus YDR001C, strain nth1, hits give low values): 1.02
- normalized growth (locus YDR069C, strain doa4, hits give low values): 1.04
- normalized growth (locus YDR101C, strain arx1, hits give low values): 1.01
- normalized growth (locus YDR137W, strain rgp1, hits give low values): 0.989
- normalized growth (locus YDR150W, strain NUM1, hits give low values): 0.999
- normalized growth (locus YDR159W, strain sac3, hits give low values): 1.03
- normalized growth (locus YDR162C, strain NBP2, hits give low values): 0.989
- normalized growth (locus YDR195W, strain ref2): 0.993
- normalized growth (locus YDR297W, strain sur2, hits give low values): 1.02
- normalized growth (locus YDR318W, strain mcm21, hits give low values): 1.02
- normalized growth (locus YDR334W, strain swr1, hits give low values): 1.01
- normalized growth (locus YDR335W, strain msn5, hits give low values): 1.02
- normalized growth (locus YDR388W, hits give low values): 1.01
- normalized growth (locus YDR392W, strain spt3, hits give low values): 1.04
- normalized growth (locus YDR502C, strain sam2, hits give low values): 1.01
- normalized growth (locus YEL003W, strain gim4, hits give low values): 1.01
- normalized growth (locus YEL037C, strain rad23, hits give low values): 1.03
- normalized growth (locus YEL061C, strain CIN8 (second series), hits give low values): 1.04
- normalized growth (locus YEL061C, strain CIN8, hits give low values): 0.993
- normalized growth (locus YER015W, strain faa2, hits give low values): 1.01
- normalized growth (locus YER016W, strain bim1, hits give low values): 1.02
- normalized growth (locus YER110C, hits give low values): 1.02
- normalized growth (locus YER111C, strain swi4, hits give low values): 1.03
- normalized growth (locus YER155C, strain BEM2 (second series), hits give low values): 1.03
- normalized growth (locus YER155C, strain BEM2, hits give low values): 1.01
- normalized growth (locus YER167W, strain BCK2, hits give low values): 1
- normalized growth (locus YFR010W, strain ubp6, hits give low values): 1.03
- normalized growth (locus YGL078C, strain dbp3, hits give low values): 1.02
- normalized growth (locus YGL086W, strain mad1, hits give low values): 1.01
- normalized growth (locus YGL167C, strain pmr1, hits give low values): 1.03
- normalized growth (locus YGL173C, strain kem1, hits give low values): 1.01
- normalized growth (locus YGL227W, strain vid30, hits give low values): 1.02
- normalized growth (locus YGL240W, strain doc1, hits give low values): 1.02
- normalized growth (locus YGL248W, strain PDE1, hits give low values): 1
- normalized growth (locus YGL253W, strain hxk2, hits give low values): 1.01
- normalized growth (locus YGR078C, strain PAC10, hits give low values): 0.998
- normalized growth (locus YGR135W, strain pre9, hits give low values): 1.01
- normalized growth (locus YGR229C, strain SMI1, hits give low values): 0.989
- normalized growth (locus YGR252W, strain gcn5, hits give low values): 0.996
- normalized growth (locus YHR013C, strain ard1, hits give low values): 1.02
- normalized growth (locus YHR027C, strain rpn1, hits give low values): 1.01
- normalized growth (locus YHR030C, strain SLT2, hits give low values): 1.01 and 0.977
- normalized growth (locus YHR079C, strain IRE1 (second series), hits give low values): 1.01
- normalized growth (locus YHR079C, strain IRE1, hits give low values): 0.991
- normalized growth (locus YHR094C, strain hxt1, hits give low values): 1.01
- normalized growth (locus YHR129C, strain ARP1, hits give low values): 1.01
- normalized growth (locus YHR142W, strain chs7, hits give low values): 1.02
- normalized growth (locus YHR200W, strain rpn10, hits give low values): 1.02
- normalized growth (locus YIL066C, strain RNR3, hits give low values): 1
- normalized growth (locus YIL073C, strain SPO22, hits give low values): 1.05
- normalized growth (locus YIL125W, strain kgd1, hits give low values): 1.01
- normalized growth (locus YIR030C, strain dcg1, hits give low values): 1.03
- normalized growth (locus YJL092W, strain hpr5, hits give low values): 1.03
- normalized growth (locus YJL095W, strain BCK1 (second series), hits give low values): 1.02
- normalized growth (locus YJL095W, strain BCK1, hits give low values): 1.02 and 0.996
- normalized growth (locus YJL115W, strain asf1, hits give low values): 1.04
- normalized growth (locus YJL129C, strain trk1, hits give low values): 1.04
- normalized growth (locus YJL134W, strain LCB3, hits give low values): 1
- normalized growth (locus YJL154C, strain vps35, hits give low values): 1.01
- normalized growth (locus YJL164C, strain tpk1, hits give low values): 1.01
- normalized growth (locus YJL166W, strain qcr8, hits give low values): 1.02
- normalized growth (locus YJL168C, strain set2, hits give low values): 1.01
- normalized growth (locus YJL187C, strain SWE1 (second series), hits give low values): 1.01
- normalized growth (locus YJL187C, strain SWE1, hits give low values): 1.01
- normalized growth (locus YJR043C, strain POL32, hits give low values): 0.998
- normalized growth (locus YJR066W, strain TOR1, hits give low values): 0.944
